# This is a sample that favours compounds with a hit; in the whole collection about 19% have one here.
# HepG2 tox – HepG2 cytotoxicity, counter-screen for TGF-b inhibitors | HepG2 CAGA-GFP viability, ATP luminescence, 18 h | AID 588856 | Potency, µM (top dose mostly 46.1 µM), for the others: at the highest dose activity change, negative = cytotoxicity, usual class: cytotoxic | 410,000 tested, 0.76% active; note: potency is the fitted concentration of half-maximal effect
#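 CellTiter-Glo luminescence gave cytotoxicity after 18 hours at 37 degrees C. The cells were HepG2 CAGA-GFP in 1% FBS DMEM, stimulated with 500 pg/mL TGF-beta after compound addition. %Activity was normalised to no-cell wells (complete cell-killing) and DMSO (no toxicity), and curves were fitted and classified.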
# DT40 TDP1 no CPT – qHTS for Inhibitors of human tyrosyl-DNA phosphodiesterase 1 (TDP1): qHTS in cells in absence of CPT. DT40 Tdp1-/- hTDP1 cells, no CPT, ATP luminescence, 48 h. Potency, µM (highest dose often 46.2 µM), without a hit: at the highest dose activity change, negative = growth inhibition, most hits filed as inhibitors. 420,000 tested, 15% active; note: potency is the fitted concentration of half-maximal effect; % is set by controls: 0 for no effect and ±100 for the full control effect; nearly all actives have a fitted effect of over 55% in size
#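 Luminescent ATP content (CellTiter-Glo) served as the growth readout. Knockout chicken DT40 cells expressing human TDP1 were exposed to compounds without camptothecin for a minimum 48 hr at 37 °C.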
# TGFb SMAD3 inh – blocks TGF-b signaling; HepG2 CAGA-GFP TGF-b/SMAD3 reporter, GFP fluorescence, 18 h; TGF-beta stimulated, 500 pg/mL final; Potency, µM (highest dose often 46.1 µM), without a hit: at the top dose activity, negative = inhibition, usual class: inhibitors; 410,000 tested, 1.2% active; note: potency is the fitted concentration of half-maximal effect; % is set by controls: 0 for no effect and ±100 for the full control effect; nearly all actives have a fitted effect of over 65% in size
#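 Inhibition was scored as loss of TGF-beta-induced (500 pg/mL final, 18 hours, 37 degrees C) GFP in HEPG2 cells carrying a CAGA-GFP reporter, in DMEM with 1% FBS. Well GFP was summed per cell; Activity was normalised to unstimulated and stimulated DMSO wells, then concentration-response fitting.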
# DT40 TDP1 CPT – growth inhibition of DT40 Tdp1-/-;hTDP1 cells with camptothecin (screen for TDP1 inhibitors). chicken DT40 Tdp1-/-;hTDP1 cells + 20 nM CPT, ATP luminescence, 48 h. Potency, µM (doses to about 46.2 µM), for inactives: at the top dose activity change, negative = growth inhibition, hits mostly inhibitors. 420,000 tested, 12% active. AID 686979; note: potency is the fitted concentration of half-maximal effect; % is set by controls: 0 for no effect and ±100 for the full control effect; nearly all actives have a fitted effect of over 55% in size
#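 Chicken DT40 Tdp1-/- cells complemented with human TDP1, 400 cells/well, exposed to compounds plus 20 nM camptothecin for at least 48 h at 37 C; viability read as ATP content by CellTiter-Glo luminescence.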
# IL1B secr inh – inhibitors of inflammasome signaling (IL-1 beta secretion); THP-1 LPS/ATP IL-1B secretion, AlphaLISA, 16 h; active compounds read low; activity change, % at 57.5 µM; 360,000 tested, 4.7% active; AID 743279; in the data active = activity change below about -50%; inconclusive = mostly about -30% to -49%; note: % is set by controls: 0 for no effect and ±100 for the full control effect
#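 Secreted IL-1B measured by AlphaLISA bead assay after 16 h compound exposure of THP-1 cells; compounds (final up to 57.5 uM) added 1 h before LPS (250 ng/mL) and ATP (1.25 mM) stimulation; lower signal means less secretion.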
# ASM inhibitor – human S-ASM enzyme inhibition. P17405. placental ASM, HMU-PC fluorogenic substrate, 60 min. Potency, µM (highest dose often 57.5 µM), for inactives: at the highest dose activity change, negative = inhibition, most hits filed as inhibitors. 340,000 tested, 0.006% active. AID 504937; note: potency is the fitted concentration of half-maximal effect
# Target sequence (P17405 47-631 limits assumed): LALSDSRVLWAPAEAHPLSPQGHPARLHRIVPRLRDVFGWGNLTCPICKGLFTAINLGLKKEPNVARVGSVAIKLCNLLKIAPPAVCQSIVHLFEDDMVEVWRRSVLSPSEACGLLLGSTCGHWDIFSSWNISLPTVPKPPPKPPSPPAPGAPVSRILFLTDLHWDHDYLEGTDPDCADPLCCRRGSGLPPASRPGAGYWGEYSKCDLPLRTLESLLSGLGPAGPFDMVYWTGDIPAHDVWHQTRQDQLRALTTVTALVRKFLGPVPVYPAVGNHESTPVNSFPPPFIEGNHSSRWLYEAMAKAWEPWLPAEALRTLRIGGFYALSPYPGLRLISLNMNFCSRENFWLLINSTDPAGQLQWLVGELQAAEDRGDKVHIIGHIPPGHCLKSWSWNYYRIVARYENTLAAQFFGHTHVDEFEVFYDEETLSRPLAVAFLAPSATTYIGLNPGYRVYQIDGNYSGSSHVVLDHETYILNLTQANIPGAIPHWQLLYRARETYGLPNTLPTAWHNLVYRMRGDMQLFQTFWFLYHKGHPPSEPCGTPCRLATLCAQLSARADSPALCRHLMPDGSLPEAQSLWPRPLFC
#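 Human placenta-derived ASM enzyme was preincubated with compound for 10 minutes at room temperature, then given fluorogenic substrate HMU-PC0 (9 uM final) for 60 minutes at 37 °C; a pH 10 stop preceded fluorescence reading at Ex 386/Em 447 nm.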
# * marks the source's active call; other numbers are inactive results; i = inactive; ? = inconclusive; / = no result shown; [ ] = remark or other dose. Unless noted, calls come from the whole dose curve; as a rule, active = well fitted curve in the direction sought with a large enough effect; inconclusive = small, poorly fitted or top-dose-only effect, or another doubt; inactive = no such curve, though single readings can be large; an effect the other way counts as inactive or inconclusive.
SMILES,HepG2 tox,DT40 TDP1 no CPT,TGFb SMAD3 inh,DT40 TDP1 CPT,IL1B secr inh,ASM inhibitor
NC(=O)c1cc(-c2ccccc2)nc(N2CCOCC2)n1,-55.8%,11.6µM*,11.2%,20.6µM*,-50.5*,1.6%
Cc1ccc(C(=O)N2CCCC(Nc3cccc(F)c3)C2)cc1N1CCNC1=O (stereo not drawn),-14.3%,9.1%,2.1%,1.1%,1.5,2.4%
CC1(C(=O)NCc2cccc(C(F)(F)F)c2)CCN1Cc1cc2ccccc2o1 (stereo not drawn),-39.3%,18.4µM*,?,25.9µM*,?,/
COc1ccccc1CNC(=O)c1cnc2c(-c3ccccc3)c(C)nn2c1C,0.0%,?,9.5%,?,/,/
Cc1ccccc1C(C(=O)NCc1ccccc1)N(Cc1ccco1)C(=O)c1ccccn1 (stereo not drawn),-5.8%,14.6µM*,-2.1%,?,-15.2,-1.2%
Cc1cc(C(=O)NCc2cccc(Br)c2)c2c(C)nn(-c3ccccc3)c2n1,4.3%,-26.7%,-0.5%,-23.4%,/,/
CCOC(=O)c1sc2ccc(S(=O)(=O)N3CC(C)CC(C)C3)cc2c1N (stereo not drawn),1.8%,13µM*,-12.0%,?,18.2,48.9%
COc1ccc(C=CC(=O)c2ccc3cc(OC)c(OC)cc3c2)cc1OC,-74.0%,5.8µM*,?,?,-97.6*,/
CC(C)c1ccc(CC(=O)N2CCC2(C)C(=O)NCc2cccc3ccccc23)cc1 (stereo not drawn),-21.6%,?,-14.6%,?,-19.3,/
CCOc1ccc(C(CCc2ccccc2)NC(=O)c2ccccc2F)cc1OCC (stereo not drawn),-18.3%,?,24.4%,35.5µM*,-21.5,-10.5%
Cc1ccc(C(=O)N2CCN(c3ccccc3O)CC2)cc1S(=O)(=O)N1CCCCC1,0.1%,?,-15.7%,?,-5.1,-3.0%
CC(NC(=O)c1ccc(S(C)(=O)=O)cc1)c1cccc2ccccc12 (stereo not drawn),1.5%,-21.6%,-19.5%,0.2%,-17.1,1.1%
CC(=O)c1ccc(N2CCN(c3nc4c(S(=O)(=O)c5ccc(C)c(C)c5)nnn4c4ccc(Cl)cc34)CC2)cc1,4.6%,-0.2%,9.7%,0.1%,/,/
COc1ccc(C2C(C#N)=C(C)NC3=C2C(=O)c2ccccc23)cc1 (stereo not drawn),-3.5%,25.9µM*,9.9%,?,-16.7,-13.6%
Cc1ccc(S(=O)(=O)CC(=O)Nc2nc3c(C)cc(C)cc3s2)cc1,-36.5%,?,?,?,/,/
Cc1cc(C)c(S(=O)(=O)NCCS(=O)(=O)N2CCN(c3ccccc3)CC2)c(C)c1,-25.3%,18.4µM*,?,23.1µM*,/,/
COc1ccc(C(=O)NCC2Cc3cc(C)cc(-c4nc5ccccc5s4)c3O2)c(OC)c1OC (stereo not drawn),/,-10.0%,/,8.9%[9.04 µM],/,/
Cc1ccccc1-c1cc2c(c3c1ccn3C)C1CCC2C1 (stereo not drawn),1.3%,-21.1%,-6.5%,-21.7%,1.4,/
COc1ccc(CNCc2ccccc2)cc1COc1ccc(NC(C)=O)cc1,/,10µM*,/,8.91µM*,/,/
COc1ccccc1C(=O)CC(=O)C(=O)Nc1cccc([N+](=O)[O-])c1C,-36.0%,11.6µM*,1.2%,16.4µM*,-27.7,0.4%
